Experimental findings from PubChem BioAssay (Tox21) are described below.

Where “and” joins values, the source holds several entries; their conditions need not be identical. Equal entries are not always repeated. Inconclusive results are not listed. Values without a mark were called inactive. Calls of active or inactive are those of the source. The call rests on the fitted dose curve; in most records, active means well fitted activation curve with a large enough effect in the repeat runs; inconclusive means weak or mixed curves; inactive means flat fitted curve, though single readings scatter.
On the % scale 0 is the no-effect control and ±100 the full control effect; potency means the concentration at half of the fitted maximal effect.

The assay can be described thus: A CellTox Green Cytotoxicity Assay to monitor cytotoxicity in HEK293 cells - 16 hour (AID 1224888). Further: nearly all actives have a fitted effect of over 35% in size. To be noted: CellTox Green fluorescence; series mostly up to 76.8 µM; activity change: at the top concentration. The text has this: National Center for Advancing Translational Sciences [NCATS]
NIH Chemical Genomics Center [NCGC]
U.S. Environmental Protection Agency [EPA]
National Institutes of Environmental Health Sciences [NIEHS]
National Toxicology Program [NTP]
Cell-based models are critical for drug discovery. Determining the natural cytotoxic effects resulting from test compounds is an essential research activity. A CellTox Green Cytotoxicity Assay to monitor cytotoxicity in real time of continues cell culture during 40 hours of the compound treatment was used to screen Tox21 10K library compounds in Hek293 cells. CellTox Green Cytotoxicity Assay is a nonlytic, homogeneous, biofluorescent method to measure cytotoxicity in cell culture after experimental manipulation. The assay system uses a proprietary asymmetric cyanine dye that is excluded from viable cells but preferentially stains the dead cell's DNA. […] Viable cells produce no appreciable increases in fluorescence. Therefore, the fluorescence signal produced by the binding interaction with dead cell DNA is proportional to cytotoxicity.
The mixture of Hek293 cell suspension and reagents were dispensed at 600cells/6 ul/well in 1536-well tissue culture treated black solid bottom plates using a Multidrop dispenser. After the assay plates were incubated at a 37 C/5% CO2 incubator for 5 hours, 23 nL of compounds dissolved in DMSO, positive and negative controls was transferred to the assay plate by a pintool work station. The plates were incubated at 37 C for 40 hours. The fluorescence intensity were measured at 0h, 8h, 16h, 24h, 32h and 40h time points using ViewLux plate reader during compound treatment.
Consider `Clc1ccccc1`, for which the “activity change” value was -15.2%. On the same count and under the same terms, the result for `CC(C)(C)NCC(O)c1cc(Cl)c(N)c(C(F)(F)F)c1` (stereo not given) reads 3.81% [at 35.3 µM, stronger effect = higher value]; that for `CCC(C)Cl` (stereo not given), -9.78%. As for `CN(C)c1ccc(N=O)cc1`, the Potency result is “inactive”. For `OCCSSCCO`, the “activity change” value is -14.1%. As for `CC1(C)CC(=O)CC(C)(C)N1[O]`, the “activity change” value was -2.5%. In the case of `CN[C@@H](C)[C@H](O)c1ccccc1`, the “activity change” value is 3.11% [at 35.3 µM, stronger effect = higher value]. For `C#CC(O)(C=CCl)CC` (stereo not given), the “activity change” value is -5.98% [at 35.3 µM, stronger effect = higher value].

As for `CN(C1CCCCC1)C1CCCCC1`, the “activity change” value was 6.77%. Regarding `C[CH2][Hg][S]c1ccccc1C(=O)O`, the Potency is 4.77 µM (active). Regarding `C[N+]1(CCF)[C@@H]2CC[C@H]1CC(OC(=O)C(O)(c1ccccc1)c1ccccc1)C2` (stereo not given in full), the “activity change” value is -1.21% [at 35.3 µM, stronger effect = higher value]. Same read-out and setting: the result for `CCOC(=O)c1cncn1C(C)c1ccccc1` (stereo not given) reads 3.02% [at 35.3 µM, stronger effect = higher value]. As for `c1ccc2c(c1)sc1ccccc12`, the Potency result was “inactive”. As for `O=C(Cc1ccccc1)OCCc1ccccc1`, the “activity change” value was 2.57%. In the case of `CC(C)(C)N(NC(=O)c1ccc(Cl)cc1)C(=O)c1ccccc1`, the “activity change” value is 0.121%.

Regarding `[Cl-].[Cl-].[Hg+2]`, the Potency is 38.7 µM (active) and 11 µM (active). As to `O=C(O)C(O)C(O)C(=O)O` (stereo not given), the “activity change” value was 6.53%. `C=CCc1ccccc1O`: the “activity change” value is -1.36%.

With `C=CCOC(=O)C(C)(C)OC(=O)c1cc(-n2c(=O)cc(C(F)(F)F)n(C)c2=O)ccc1Cl`, the “activity change” value was -11.4%. Turning to `Cc1cnc(C2=NC(C)(C(C)C)C(=O)N2)c(C(=O)O)c1` (stereo not given), the “activity change” value is -1.39%. As to `COc1ccc2c(c1OC)C(=O)O[C@H]2[C@@H]1c2cc3c(cc2CCN1C)OCO3`, the “activity change” value is -1.7% [at 35.3 µM, stronger effect = higher value]. Same read-out and setting: the result for `CC(C)(C)NCC(O)c1ccccc1Cl` (stereo not given) reads 2.6% [at 35.3 µM, stronger effect = higher value]. Consider `CCCN(CCC)c1c([N+](=O)[O-])cc(C(C)C)cc1[N+](=O)[O-]`, for which the Potency entry is “inactive”. For `CC(=O)NNc1ccccc1`, the “activity change” value was -6.67%. Same read-out and setting: as for `Nc1c(Br)cc(Br)c2c1C(=O)c1ccccc1C2=O`, the figure is -11% [at 15.8 µM, stronger effect = higher value].

For the compound `CCCSP(=S)(OCC)Oc1ccc(SC)cc1` (stereo not given), the “activity change” value was 4.81%. Still for that read-out and setting: as for `O=C(O)C(F)(F)C(F)(F)C(F)(F)C(F)(F)C(F)(F)F`, the figure is -11.7%; as for `FC(Cl)(Cl)C(F)(Cl)Cl`, -4.31%. Same read-out and setting: as for `COC1CC(=C(c2cccs2)c2cccs2)C[N+](C)(C)C1` (stereo not given), the figure is -15.3% [at 35.3 µM, stronger effect = higher value]. Same read-out and setting: the result for `Oc1cccc(Cl)c1` reads -18.7%; that for `O=S(=O)(c1ccccc1)c1ccccc1`, -8.8%; that for `O=[N+]([O-])/C=C/c1ccccc1`, 10.9%.

On to `CC(Cc1ccccc1)NCc1ccccc1Cl` (stereo not given), for which the “activity change” value was 16.3% [at 35.3 µM, stronger effect = higher value].

Turning to `CCN(C(C)=O)c1cccc(-c2ccnc3c(C#N)cnn23)c1`, the “activity change” value was -2.16% [at 35.3 µM, stronger effect = higher value].

Regarding `C1CCNCC1`, the “activity change” value is 3.48%. Still for that read-out and setting: as for `CC(C)CCCCCCCOC(=O)c1ccccc1C(=O)OCCCCCCCC(C)C`, the figure is -1.9%; as for `CC[N+]1(CCOC(=O)C(O)(c2ccccc2)c2ccccc2)CCCCC1`, 1.35% [at 35.3 µM, stronger effect = higher value].

`CCCCCCCCn1sccc1=O`: the Potency was 51.3 µM (active). Consider `O=C(N/N=C/c1ccc([N+](=O)[O-])o1)c1cc([N+](=O)[O-])cc([N+](=O)[O-])c1O`, for which the “activity change” value was -15.6% [at 35.3 µM, stronger effect = higher value].

Regarding `OCCCl`, the “activity change” value was 1.05%.
